The campaign covered roughly 69,000 compounds. About 420 (0.61%) showed an effect of 50% or more. Shown is part of a subset that was picked to be rich in strong results.
biological target: T1, Histidine--tRNA ligase (Leishmania infantum) (UniProt A4I591); experiment: Leishmania infantum Histidine tRNA synthetase (LdHisRS); assay type: functional; parameters: scale not given: in the data most compounds retested in dose-response had high values; details: 30 µM
T1 sequence (whole entry): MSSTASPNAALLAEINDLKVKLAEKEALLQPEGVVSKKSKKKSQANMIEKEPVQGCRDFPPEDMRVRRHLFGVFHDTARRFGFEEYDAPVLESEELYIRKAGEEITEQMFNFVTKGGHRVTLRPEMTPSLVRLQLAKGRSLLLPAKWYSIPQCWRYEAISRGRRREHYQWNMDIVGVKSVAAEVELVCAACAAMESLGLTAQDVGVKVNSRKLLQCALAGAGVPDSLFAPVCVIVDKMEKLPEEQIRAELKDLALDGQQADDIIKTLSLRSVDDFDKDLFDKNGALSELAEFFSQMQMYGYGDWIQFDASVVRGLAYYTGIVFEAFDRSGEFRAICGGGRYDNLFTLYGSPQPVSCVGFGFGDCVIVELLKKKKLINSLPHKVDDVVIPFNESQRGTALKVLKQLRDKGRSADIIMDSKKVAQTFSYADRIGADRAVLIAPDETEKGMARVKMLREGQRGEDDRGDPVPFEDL

Point of comparison: `Cc1nc(CN(C)C2CCN(Cc3ccc4ccccc4n3)C2)no1` (stereo not drawn), Percent Effect 53.1%. Against it:
- Cc1cc(C(=O)N2CC[C@@H]3CO[C@@H](CN4CCCC4)[C@@H]3C2)no1 — lower, -2.63%
- CCn1nc2c(cc1=O)CN(CCCN1CCCC1=O)CC2 — lower, 30.7%
- CCCn1nc2c(cc1=O)CN(CCCN1CCCC1=O)CC2 — lower, 52.4%
- CCCn1nc2c(cc1=O)CN(CCCS(N)(=O)=O)CC2 — higher, 61.9%
- CCCn1nc2c(cc1=O)CN(CC(=O)Nc1ccncc1)CC2 — lower, 25%
- CCCn1nc2c(cc1=O)CN(CCS(C)(=O)=O)CC2 — lower, 40.5%
- CCCn1nc2c(cc1=O)CN(CCN1CCCC1=O)CC2 — lower, 23.7%
- CN(C)C(=O)CO[C@H]1CN(Cc2ccccc2)[C@@H]2CCCO[C@H]12 — lower, 20.6%
- CC(C)(C)CC(=O)N1CC[C@H]2NC(=O)N(Cc3ccccc3)C(=O)[C@H]21 — lower, 30.6%
- Cc1ncsc1CN1CC[C@H]2OCC[C@@]2(C(=O)NC(C)C)C1 — lower, -0.971%
- CO[C@@H]1CC[C@H]2[C@H]1OCCN2Cc1ccc(F)c(F)c1 — lower, 8.33%
- c1cnn(CCCO[C@@H]2CN(C3CCOCC3)[C@@H]3CCCO[C@@H]32)c1 — lower, 15.3%
- COc1ccccc1N1CCC(NCc2c(C)noc2C)C1 (stereo not drawn) — lower, 7.14%
- Cc1noc(C)c1CNc1c(N2CCCC2)cccc1N1CCCC1 — higher, 84%
- Cc1noc(CNc2c(N3CCCC3)cccc2N2CCCC2)n1 — lower, 6.67%
- Cc1noc([C@@H]2C[C@H]3CN(CC4CCOCC4)C[C@H]3O2)n1 — lower, 10.5%
- CO[C@H]1CCN(C(=O)c2ccsc2)[C@@H]2CN(CC3CC3)C[C@H]12 — lower, 5.77%
- Cc1nc(CN(C)C2CCN(Cc3nc4ccccc4s3)C2)no1 (stereo not drawn) — lower, 25.8%
- CC(=O)N(Cc1noc(C)n1)C1CCN(Cc2ccccc2C#N)C1 (stereo not drawn) — lower, 2.7%
- Cc1nc(CN(C)C2CCN(Cc3nc4ccccc4n3C)C2)no1 (stereo not drawn) — lower, 10.3%
- CC(=O)N(Cc1noc(C)n1)C1CCN(Cc2cccc(C#N)c2)C1 (stereo not drawn) — higher, 63.2%
- CC(=O)N(Cc1noc(C)n1)C1CCN(Cc2ccc(C#N)cc2)C1 (stereo not drawn) — lower, 17.1%
- Cc1cnc(N2C[C@@H]3[C@@H](C(=O)NCC(C)C)CCS(=O)(=O)[C@@H]3C2)nc1 — lower, 12.3%
- CN1[C@H](Cn2cncn2)C[C@@H]2CN(C3CCOCC3)CC[C@@H]21 — lower, 20%
- Cc1n[nH]c(C)c1CN1CC[C@@H]2[C@@H](CCC(=O)N2CCc2c[nH]cn2)C1 — lower, 19.4%
- CC(C)CNC(=O)N1C[C@H]2C[C@H](C(=O)NCc3ccccc3)[C@@H](C1)O2 — lower, 14.6%
- O=c1c2cnc(N3CCCCC3)nc2ccn1-c1ccccc1 — lower, 7.77%
- O=c1c2cnc(N3CCOCC3)nc2ccn1-c1ccccc1 — lower, 50%
- O=c1c2cnc(N3CCCC3)nc2ccn1-c1cccc(F)c1 — lower, 13.3%
- COc1cc(CO)c(OC)c2c1OCO2 — lower, 18.3%
- COc1cc(CCO)c(OC)c2c1OCO2 — lower, 51.7%
- COc1cc(CCC(C)O)c(OC)c2c1OCO2 (stereo not drawn) — lower, 0%
- Cc1noc([C@H]2C[C@H]3OCC[C@H]3N(S(C)(=O)=O)C2)n1 — lower, -20.2%
- COC(=O)c1ccc(OC)c(Cn2cc(N)cn2)c1 — lower, 50.6%
- CCn1cc(C(=O)Nc2cc(C(=O)OC)ccc2C(=O)OC)cn1 — lower, 10.3%
- COC(=O)c1ccc(OC)c(Cn2cc(Br)cn2)c1 — lower, 1.12%
- CNC(=O)[C@@H]1[C@@H](c2ccccc2)CN2CCN(Cc3ccccn3)C[C@H]12 — lower, 8.16%
- CSCC(=O)N1C[C@H]2CC[C@@H]1CN(Cc1ccccc1)C2 — lower, 26.9%
- CN(Cc1ccco1)[C@@H]1CN(Cc2cccs2)C[C@@H]2CCCO[C@@H]21 — lower, 5.46%
- CN(CCCOc1ccccc1)C(=O)CN1CCc2cncnc2C1 — higher, 65.2%
- COCCCN1CCc2cncnc2C1 — lower, 50.6%
- Cc1cccc(OCCNC(=O)CN2CCc3cncnc3C2)c1 — lower, 20.2%
- CC(C)OCCN1CCc2cncnc2C1 — lower, 37.1%
- O=C(CN1CCc2cncnc2C1)NCCOc1cccc(Cl)c1 — lower, 18.4%
- O=C(CN1CCc2cncnc2C1)NCCOc1ccccc1 — lower, 50%
- CCOCCN1CCc2cncnc2C1 — lower, 32.3%
- COc1ccccc1OCCNC(=O)CN1CCc2cncnc2C1 — lower, 20.2%
- CS(=O)(=O)c1ccc(OCCCN2CCc3cncnc3C2)cc1 — lower, 12.5%
- O=C(c1cccc(F)c1)N1CCN2C[C@H](OCc3cccnc3)C[C@H]2C1 — lower, 9.49%
- COCC(=O)N1CC[C@H]2N(C)CC[C@@]2(C(=O)Nc2ccccc2)CC1 — lower, 15.4%
- c1cc(CN2CC[C@@H]3[C@@H](CO[C@H]3CN3CCOCC3)C2)cs1 — lower, 18.1%
- COc1cc(C)ccc1OCCN1CC[C@@]2(O)CCNC[C@H]2C1 — lower, 12.3%
- COc1ccccc1-n1cc(CN2CCN(C)[C@@H]3CS(=O)(=O)C[C@@H]32)cn1 — lower, 17.1%
- CCO[C@@H]1CC[C@H]2[C@H]1OCCN2S(=O)(=O)C1CC1 — lower, 4.17%
- CNc1cc2c(nn1)CCN(C(=O)c1ccoc1)C2 — lower, 10.7%
- CNc1cc2c(nn1)CCN(C(=O)c1coc(Br)c1)C2 — lower, 52.2%
- CNc1cc2c(nn1)CCN(C(=O)c1cc(F)cc(F)c1)C2 — lower, 21.3%
- COCCn1ccc(NC(=O)Nc2ccccn2)n1 — lower, 13.2%
- Cn1cc(NC(=O)c2ccccn2)cc(Cl)c1=O — lower, 10.3%
- COc1ccsc1C(=O)Nc1cc(Cl)c(=O)n(C)c1 — higher, 103%
- Cn1cc(NC(=O)c2cc[nH]n2)cc(Cl)c1=O — lower, 10.3%
- Cc1ccsc1C(=O)Nc1cc(Br)c(=O)n(C)c1 — higher, 107%
- Cn1cc(NC(=O)c2ccccn2)cc(Br)c1=O — lower, 15.4%
- CCC(C#N)NC(=O)c1sccc1OC (stereo not drawn) — lower, 10.6%
- COc1ccsc1C(=O)Nc1cc(Br)c(=O)n(C)c1 — higher, 109%
- COc1ccsc1C(=O)NCCNc1ccccc1 — lower, 11.7%
- Cc1ccsc1C(=O)Nc1cnn(CC(=O)NC2CCCC2)c1 — lower, 3.23%
- Cn1cc(NC(=O)Nc2ccccn2)cc(Cl)c1=O — higher, 121%
- COc1ccsc1C(=O)Nc1cc(CN2CCOCC2)ccc1C — lower, -11.1%
- CCS(=O)(=O)N1CCO[C@H]2[C@H](Oc3ncccc3F)CC[C@@H]21 — lower, 8.22%
- O=C1[C@@H]2CCN(Cc3ccoc3)C[C@@H]2OCCN1c1ccccc1 — lower, 9.49%
- O=C1NC[C@@]2(C(=O)O)CN(Cc3ccc(Oc4ccccc4)cc3)C[C@@H]12 — lower, 12.1%
- CC(C)c1nc(CN2CCC(CO)CC2)cs1 — lower, 13.2%
- CC(C)c1nc(CC(=O)Nc2nc(CN3CCCCCC3)cs2)cs1 — higher, 53.3%
- CC(C)c1nc(CN2CCCCC2)cs1 — lower, 0%
- Cc1nc(-c2ccco2)ccc1C(=O)N1CCc2nnc(N)cc2C1 — lower, 2.63%
- NC(=O)N1C[C@@H]2CN(C(=O)c3ccco3)C[C@@H]2C1 — lower, 15.5%
- O=C(c1cc(-c2ccco2)nc2c(Cl)cccc12)N1CC[C@H]2CNC[C@H]21 — lower, 40%
- O=C1CN(C(=O)c2cc(-c3ccco3)nc3c(Cl)cccc23)CCN1 — higher, 81.7%
- O=C(c1cc(-c2ccco2)nc2c(Cl)cccc12)N1C[C@H]2CNC[C@H]2C1 — higher, 53.3%
- Cc1nc(-c2ccco2)ccc1C(=O)N1CCn2c(C)nnc2C1 — lower, 25.4%
- O=C(c1cc(-c2ccco2)nc2c(Cl)cccc12)N1CCS(=O)(=O)CC1 — lower, 15%
- COCC1CCN(C(=O)c2cc(-c3ccco3)nc3c(Cl)cccc23)C1 (stereo not drawn) — lower, 11.7%
- CN1C[C@H]2CN(Cc3cccc(OC(F)(F)F)c3)CCN2C1=O — lower, 21.6%
- O=C(NCc1cccs1)[C@@H]1CC[C@@H]2[C@@H](CCN2c2ncccn2)O1 — lower, 17.9%
- CN(Cc1ccco1)[C@@H]1CN(C(=O)c2cnccn2)C[C@@H]2CCCO[C@@H]21 — lower, 11.3%
- COC[C@@]12CCC[C@@H]1CN(C(=O)COC1CCCC1)C2 — lower, 0%
- CC(=O)N1[C@H](CN(C)C)C[C@@H]2CN(C(=O)c3ccsc3)CC[C@@H]21 — lower, 15.4%
- CN(Cc1nc(N)c2ccccc2n1)CC1CCCN1c1cccnn1 (stereo not drawn) — lower, 21.3%
- Cc1nc2ccccc2nc1CN(C)CC1CCCN1c1cccnn1 (stereo not drawn) — lower, 34.7%
- Cc1nc(CN(C)CC2CCCN2c2cccnn2)nc2ccccc12 (stereo not drawn) — higher, 74.4%
- COc1ccc(CN2CCO[C@H]3[C@H](Oc4ccccn4)CC[C@@H]32)cc1 — lower, 25.7%
- O=C(c1ccco1)N1C[C@H]2CCCN(Cc3ccoc3)[C@H]2C1 — lower, 16.4%
- c1cnc(N2CCO[C@H]3CN(CC4CCCC4)C[C@H]32)cn1 — lower, 9.91%
- Brc1cccc(C2(CNCc3cc[nH]c3)CCOCC2)c1 — lower, 40.9%
- FC(F)(F)c1cccc(C2(CNCc3cc[nH]c3)CCOCC2)c1 — lower, 12.7%
- Brc1ccc(C2(CNCc3cc[nH]c3)CCOCC2)cc1 — lower, 52.1%
- CN1C[C@H](c2ccccc2)[C@H]2CN(C(=O)Cc3ccc(O)cc3)CC[C@H]21 — lower, 5.59%
- O=C1CC(c2ccc(C(=O)O)cc2)c2ncn(-c3cccc(F)c3)c2N1 (stereo not drawn) — lower, 46.6%
- O=C1CC(c2cccnc2)c2c(c(C(=O)O)cn2-c2ccccc2F)N1 (stereo not drawn) — lower, 20.6%
- O=C1CC(c2ccc(C(=O)O)cc2)c2ncn(-c3ccc(F)cc3)c2N1 (stereo not drawn) — higher, 81.7%
- Cc1nn(-c2ccccc2)c2c1C(c1ccc(C(=O)O)cc1)CC(=O)N2 (stereo not drawn) — lower, 18.4%
- O=C1CC(c2ccc(C(=O)O)cc2)c2ncn(-c3ccccc3Cl)c2N1 (stereo not drawn) — lower, 45%
- O=C1CC(c2cccc(Cl)c2)c2snc(C(=O)O)c2N1 (stereo not drawn) — lower, 1.72%
- O=C1CC(c2ccc(C(=O)O)cc2)c2ncn(-c3cccnc3)c2N1 (stereo not drawn) — lower, 30%
- O=C1CC(c2ccncc2)c2c(c(C(=O)O)cn2-c2ccc(F)cc2)N1 (stereo not drawn) — lower, 29.1%
- O=C1CC(c2ccc(C(=O)O)cc2)c2ncn(-c3ccccc3F)c2N1 (stereo not drawn) — lower, 51.7%
- Cn1c(=O)c2c(n3ncnc13)NC(=O)CC2c1ccc(F)cc1 (stereo not drawn) — lower, 6.9%
- O=C1CC(c2ccc(C(=O)O)cc2)c2ncn(-c3ccccc3)c2N1 (stereo not drawn) — lower, 52.4%
- O=C1CC(c2ccc(C(=O)O)cc2)c2ncn(-c3cccc(Cl)c3)c2N1 (stereo not drawn) — lower, 51.7%
- O=C1C[C@H]2[C@@H](CCN2C(=O)Cc2ccccc2)N1Cc1cccnc1 — lower, 9.62%
- CCS(=O)(=O)N1CCC2(CC1)CC[C@@]1(C(=O)N(C)C)CN(C(C)=O)C[C@@H]21 — lower, 12.8%

Reference: ChEMBL document CHEMBL3988442, “University of Dundee, Small-Polar-MMV Screening Library” (2021)
